From ChEMBL document CHEMBL1961873, “Compounds: GSK PKIS; Assays: Nanosyn kinase panel” (2012)

What follows are molecules tested against Ribosomal protein S6 kinase alpha-3 (Homo sapiens) (UniProt P51812). Details: at 0.1 µM.
Ribosomal protein S6 kinase alpha-3 (Homo sapiens), sequence (P51812 whole entry): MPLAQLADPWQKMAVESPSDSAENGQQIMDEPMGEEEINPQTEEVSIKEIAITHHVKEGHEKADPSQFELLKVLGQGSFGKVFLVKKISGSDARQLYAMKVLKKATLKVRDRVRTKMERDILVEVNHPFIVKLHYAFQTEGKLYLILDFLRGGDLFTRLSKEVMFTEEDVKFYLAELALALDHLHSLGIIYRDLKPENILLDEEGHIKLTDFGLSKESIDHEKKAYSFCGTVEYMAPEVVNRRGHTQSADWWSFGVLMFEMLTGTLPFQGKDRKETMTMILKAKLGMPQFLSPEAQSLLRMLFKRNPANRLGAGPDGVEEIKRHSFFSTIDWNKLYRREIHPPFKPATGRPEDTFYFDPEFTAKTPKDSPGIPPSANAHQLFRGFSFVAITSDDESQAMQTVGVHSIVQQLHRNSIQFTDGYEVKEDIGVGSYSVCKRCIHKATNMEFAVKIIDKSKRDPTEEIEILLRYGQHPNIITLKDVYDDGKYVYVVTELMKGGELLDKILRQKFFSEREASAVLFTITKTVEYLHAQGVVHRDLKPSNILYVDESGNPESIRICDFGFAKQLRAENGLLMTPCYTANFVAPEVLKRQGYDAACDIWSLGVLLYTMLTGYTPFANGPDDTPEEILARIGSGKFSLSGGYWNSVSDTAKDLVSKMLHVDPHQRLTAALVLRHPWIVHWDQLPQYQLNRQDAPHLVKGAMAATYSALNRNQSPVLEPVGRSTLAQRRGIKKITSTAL
NC(=O)Cc1ccccc1Oc1nccc(-c2c(-c3ccc(F)cc3)ncn2C2CCNCC2)n1 was tested, and the inhibition was 0.99%.
Molecule C[C@@H](Oc1cc(-n2cnc3ccc(OC4CCN(C)CC4)cc32)sc1C(N)=O)c1ccccc1Cl has an inhibition of 3.29%.
With NS(=O)(=O)c1ccc(N/N=C2\C(=O)Nc3ccc(-c4cnco4)cc32)cc1 the inhibition was -1%.
Molecule NS(=O)(=O)c1ccc(Nc2cc(-c3ccc(O)c(F)c3)n[nH]2)cc1 has an inhibition of 13.1%.
In the case of CCS(=O)(=O)c1ccc(OC)c(Nc2ncc(-c3ccccc3Cl)o2)c1, the inhibition is reported as 0.57%.
COc1cc(Nc2ncc3c(C)nc(-c4cccc(C(F)(F)F)c4)n3n2)cc(OC)c1OC gave an inhibition of 5.91%.
Cc1ccc(C(=O)NC2CCC2)cc1-c1ccc(C(=O)NCC2CC2)cc1 gave an inhibition of 0.97%.
C[C@@H](Oc1cc(-n2cnc3ccc(OCC4CCN(C)CC4)cc32)sc1C(N)=O)c1ccccc1Cl was tested, and the inhibition was 4.17%.
Work on Fc1ccc(-c2ncn(C3CCNCC3)c2-c2ccnc(Oc3ccc4c(c3)OCO4)n2)cc1 yielded an inhibition of -0.4%.
CCS(=O)(=O)c1ccc(OC)c(Nc2ncc(-c3cccc(-c4ccccc4F)c3)o2)c1 gave an inhibition of 0.3%.
CN(c1ccc(NC(=O)Nc2c(Cl)cccc2Cl)cc1)c1ccnc(Nc2cccc(CS(C)(=O)=O)c2)n1 showed an inhibition of 2.08%.
O=C(NCC1CC1)c1ccc(-c2cccc(C(=O)NC3CC3)c2)cc1 gave an inhibition of 0.89%.
COc1ccc2cc(-c3c(-c4ccncc4)nc(-c4ccc(S(C)(=O)=O)cc4C)n3C)ccc2c1 showed an inhibition of 4.66%.
Work on NC(=O)c1ccc(Oc2nccc(-c3c(-c4ccc(F)cc4)ncn3C3CCNCC3)n2)cc1 yielded an inhibition of -0.35%.
With Nc1nccc(-c2c(-c3ccc(F)cc3)ncn2C2CCC(O)CC2)n1 (stereo not drawn) the inhibition was -0.92%.
Molecule COc1cc2ncn(-c3cc(OCCc4ccccc4)c(C(N)=O)s3)c2cc1OC has an inhibition of 0.83%.
With Cc1ccc(NC(=O)c2ccoc2)cc1-c1ccc(C(=O)NCC2CC2)cc1 the inhibition was -0.62%.
COc1cc(Nc2ncc(-c3ccccc3)o2)cc(OC)c1OC gave an inhibition of 0.02%.
For O=C(Nc1n[nH]c2nc(-c3ccc(O)cc3)c(Br)cc12)C1CC1, the inhibition was 10.3%.
Work on CCc1nccc2c1nc(-c1nonc1N)n2CC yielded an inhibition of 2.22%.
COc1ccc(C2=C(N3CCc4ccccc43)C(=O)NC2=O)cc1 was tested, and the inhibition was 0.95%.
Molecule COc1ccc(-c2ccc3c(NC(=O)C4CC4)n[nH]c3n2)cc1 has an inhibition of 1.62%.
Molecule COc1cc2ncn(-c3cc(OCc4ccccc4C(F)(F)F)c(C(C)=O)s3)c2cc1OC has an inhibition of 0.97%.
Molecule Fc1ccc(-c2ncn(C3CCNCC3)c2-c2ccnc(Oc3ccc(Oc4ccccc4)cc3)n2)cc1 has an inhibition of 1.73%.
COc1cc2ncn(-c3cc(OCc4cccs4)c(C(N)=O)s3)c2cc1OC showed an inhibition of 3.71%.
In the case of O=C(Nc1ccc(Oc2ccc3[nH]c(NC(=O)c4ccccc4)nc3c2)cc1)Nc1cc(C(F)(F)F)ccc1F, the inhibition is reported as 0.81%.
Work on Fc1ccc(-c2nc3n(c2-c2ccncc2)CCS3)cc1 yielded an inhibition of 1.5%.
Work on Fc1ccc(-c2ncn(C3CCNCC3)c2-c2ccnc(Oc3ccc(F)c(F)c3)n2)cc1 yielded an inhibition of -0.47%.
COc1cccc(/C=N/Nc2ncnc3c2cnn3-c2cccc(OC)c2)c1 showed an inhibition of 0.86%.
Work on C/C(Nc1ccc(S(N)(=O)=O)cc1)=C1/C(=O)Nc2ccccc21 yielded an inhibition of 1.49%.
Molecule NS(=O)(=O)c1ccc(N/N=C2\C(=O)Nc3ccc(C(=O)NCCCn4ccnc4)cc32)cc1 has an inhibition of 2.08%.
With CN(C)CCOc1ccc(-c2cc(-c3ccc4c(c3)CCC4=NO)c(-c3ccncc3)o2)cc1 the inhibition was -0.48%.
With COc1ccc2cc(-c3c(-c4ccncc4)nc(-c4ccc([S+](C)[O-])cc4C)n3C)ccc2c1 (stereo not drawn) the inhibition was -0.38%.
FC(F)(F)c1cccc(Nc2nccc(-c3cnn4nc(-c5ccccc5)ccc34)n2)c1 showed an inhibition of 1.05%.

The molecules below were run against Ribosomal protein S6 kinase alpha-3 (Homo sapiens) (UniProt P51812). Details: at 1 µM.
For NC(=O)Cc1ccccc1Oc1nccc(-c2c(-c3ccc(F)cc3)ncn2C2CCNCC2)n1, the inhibition was 1.35%.
For C[C@@H](Oc1cc(-n2cnc3ccc(OC4CCN(C)CC4)cc32)sc1C(N)=O)c1ccccc1Cl, the inhibition was 21.8%.
NS(=O)(=O)c1ccc(N/N=C2\C(=O)Nc3ccc(-c4cnco4)cc32)cc1 was tested, and the inhibition was 2.65%.
In the case of NS(=O)(=O)c1ccc(Nc2cc(-c3ccc(O)c(F)c3)n[nH]2)cc1, the inhibition is reported as 56.4%.
Work on CCS(=O)(=O)c1ccc(OC)c(Nc2ncc(-c3ccccc3Cl)o2)c1 yielded an inhibition of 4.01%.
COc1cc(Nc2ncc3c(C)nc(-c4cccc(C(F)(F)F)c4)n3n2)cc(OC)c1OC showed an inhibition of 31.8%.
Work on Cc1ccc(C(=O)NC2CCC2)cc1-c1ccc(C(=O)NCC2CC2)cc1 yielded an inhibition of 1.47%.
C[C@@H](Oc1cc(-n2cnc3ccc(OCC4CCN(C)CC4)cc32)sc1C(N)=O)c1ccccc1Cl showed an inhibition of 22.5%.
Fc1ccc(-c2ncn(C3CCNCC3)c2-c2ccnc(Oc3ccc4c(c3)OCO4)n2)cc1 showed an inhibition of 2.18%.
CCS(=O)(=O)c1ccc(OC)c(Nc2ncc(-c3cccc(-c4ccccc4F)c3)o2)c1 was tested, and the inhibition was 0.84%.
CN(c1ccc(NC(=O)Nc2c(Cl)cccc2Cl)cc1)c1ccnc(Nc2cccc(CS(C)(=O)=O)c2)n1 gave an inhibition of 3.81%.
O=C(NCC1CC1)c1ccc(-c2cccc(C(=O)NC3CC3)c2)cc1 was tested, and the inhibition was -1.16%.
Work on COc1ccc2cc(-c3c(-c4ccncc4)nc(-c4ccc(S(C)(=O)=O)cc4C)n3C)ccc2c1 yielded an inhibition of 9.83%.
In the case of NC(=O)c1ccc(Oc2nccc(-c3c(-c4ccc(F)cc4)ncn3C3CCNCC3)n2)cc1, the inhibition is reported as 0.53%.
Nc1nccc(-c2c(-c3ccc(F)cc3)ncn2C2CCC(O)CC2)n1 (stereo not drawn) showed an inhibition of -0.98%.
COc1cc2ncn(-c3cc(OCCc4ccccc4)c(C(N)=O)s3)c2cc1OC was tested, and the inhibition was 0.32%.
In the case of Cc1ccc(NC(=O)c2ccoc2)cc1-c1ccc(C(=O)NCC2CC2)cc1, the inhibition is reported as 0.11%.
COc1cc(Nc2ncc(-c3ccccc3)o2)cc(OC)c1OC was tested, and the inhibition was 2.83%.
With O=C(Nc1n[nH]c2nc(-c3ccc(O)cc3)c(Br)cc12)C1CC1 the inhibition was 44.8%.
CCc1nccc2c1nc(-c1nonc1N)n2CC gave an inhibition of 15.6%.
COc1ccc(C2=C(N3CCc4ccccc43)C(=O)NC2=O)cc1 gave an inhibition of 1.69%.
Molecule COc1ccc(-c2ccc3c(NC(=O)C4CC4)n[nH]c3n2)cc1 has an inhibition of 3%.
Work on COc1cc2ncn(-c3cc(OCc4ccccc4C(F)(F)F)c(C(C)=O)s3)c2cc1OC yielded an inhibition of 1.14%.
With Fc1ccc(-c2ncn(C3CCNCC3)c2-c2ccnc(Oc3ccc(Oc4ccccc4)cc3)n2)cc1 the inhibition was 2.37%.
For COc1cc2ncn(-c3cc(OCc4cccs4)c(C(N)=O)s3)c2cc1OC, the inhibition was 11.8%.
Work on O=C(Nc1ccc(Oc2ccc3[nH]c(NC(=O)c4ccccc4)nc3c2)cc1)Nc1cc(C(F)(F)F)ccc1F yielded an inhibition of 1.47%.
For Fc1ccc(-c2nc3n(c2-c2ccncc2)CCS3)cc1, the inhibition was 1.71%.
Fc1ccc(-c2ncn(C3CCNCC3)c2-c2ccnc(Oc3ccc(F)c(F)c3)n2)cc1 showed an inhibition of 1.32%.
Molecule COc1cccc(/C=N/Nc2ncnc3c2cnn3-c2cccc(OC)c2)c1 has an inhibition of 1.4%.
For C/C(Nc1ccc(S(N)(=O)=O)cc1)=C1/C(=O)Nc2ccccc21, the inhibition was 14.6%.
NS(=O)(=O)c1ccc(N/N=C2\C(=O)Nc3ccc(C(=O)NCCCn4ccnc4)cc32)cc1 gave an inhibition of 9.61%.
For CN(C)CCOc1ccc(-c2cc(-c3ccc4c(c3)CCC4=NO)c(-c3ccncc3)o2)cc1, the inhibition was -0.08%.
COc1ccc2cc(-c3c(-c4ccncc4)nc(-c4ccc([S+](C)[O-])cc4C)n3C)ccc2c1 (stereo not drawn) gave an inhibition of -0.28%.
With FC(F)(F)c1cccc(Nc2nccc(-c3cnn4nc(-c5ccccc5)ccc34)n2)c1 the inhibition was 1.35%.
